In PubChem BioAssay (NCI):
Compounds without any hit were thinned out: in the full panel of roughly 83,000, 20% have a hit.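 Growth was measured after 48 h exposure to one concentration of compound in 96-well plates. Values under 10 count as active.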 Activity calls are given as the source filed them.

Experiments:
Assay in all cases: NCI-60 one-dose screen, 48 h (100 = growth as untreated, 0 = no growth, -100 = all killed)
Conditions in all cases: 10 µM unless noted
NCI-H23 lung = tested on: NCI-H23 lung
NCI-H226 lung = tested on: NCI-H226 lung
NCI-H322M lung = tested on: NCI-H322M lung
HOP-62 NSCLC = tested on: HOP-62 NSCLC
NCI-H460 lung = tested on: NCI-H460 lung
HOP-92 NSCLC = tested on: HOP-92 NSCLC
NCI-H522 lung = tested on: NCI-H522 lung
A549/ATCC NSCLC = tested on: A549/ATCC NSCLC
786-0 renal = tested on: 786-0 renal
COLO 205 colon = tested on: COLO 205 colon
DU-145 prostate = tested on: DU-145 prostate
K-562 leukemia = tested on: K-562 leukemia
MALME-3M melanoma = tested on: MALME-3M melanoma
RXF 393 renal = tested on: RXF 393 renal
SF-268 CNS = tested on: SF-268 CNS
SF-295 CNS = tested on: SF-295 CNS
SF-539 CNS = tested on: SF-539 CNS
UACC-257 melanoma = tested on: UACC-257 melanoma
M14 melanoma = tested on: M14 melanoma
MDA-MB-231 breast = tested on: MDA-MB-231 breast

Measured: growth

C(=C\c1cc(/C=C/c2ccccc2)c2ccccc2n1)/c1ccccc1
inactive: NCI-H23 lung 82.2% | NCI-H226 lung 106% | NCI-H322M lung 120% | HOP-62 NSCLC 109% | NCI-H460 lung 102% | HOP-92 NSCLC 84% | NCI-H522 lung 93.4% | A549/ATCC NSCLC 101% | 786-0 renal 80.7% | COLO 205 colon 118% | DU-145 prostate 101% | K-562 leukemia 43.2% | MALME-3M melanoma 90.5% | RXF 393 renal 111% | SF-268 CNS 102% | SF-295 CNS 109% | SF-539 CNS 74.3% | UACC-257 melanoma 98.5% | M14 melanoma 51.4%

Cc1cnc(C(=O)NNc2nc3cc(F)ccc3n3c(C(=O)N4CC5CC(C4)N5)ccc23)cn1
inactive: NCI-H23 lung 51.1% | NCI-H226 lung 12.5% | NCI-H322M lung 35.4% | HOP-62 NSCLC 59.3% | HOP-92 NSCLC 65.2% | NCI-H522 lung 57.8% | A549/ATCC NSCLC 25.4% | COLO 205 colon 10.5% | DU-145 prostate 48.8% | MALME-3M melanoma 43% | MDA-MB-231 breast 43.7% | RXF 393 renal 60.4% | SF-268 CNS 33.9% | SF-295 CNS 11% | UACC-257 melanoma 25.5%
active: NCI-H460 lung 9.91% | 786-0 renal -2.57% | SF-539 CNS 8.21% | M14 melanoma -22.8%

N/C(=N\c1nc2ccccc2s1)NC(=O)NCCCCCCO
inactive: NCI-H23 lung 31.4% | NCI-H226 lung 36.2% | NCI-H322M lung 71.1% | HOP-62 NSCLC 43.5% | NCI-H460 lung 59.3% | HOP-92 NSCLC 22% | NCI-H522 lung 36% | A549/ATCC NSCLC 55% | 786-0 renal 58.7% | COLO 205 colon 88.1% | DU-145 prostate 56.7% | K-562 leukemia 23.4% | MALME-3M melanoma 54% | RXF 393 renal 43.6% | SF-268 CNS 61.6% | SF-295 CNS 21.4% | SF-539 CNS 64.8% | UACC-257 melanoma 29.2% | M14 melanoma 67.3%

COc1ccc(C(=O)/C=C/c2cccc(Br)c2)cc1S(N)(=O)=O
active: NCI-H23 lung -66.3% | NCI-H322M lung 3.22% | HOP-62 NSCLC -86.8% | NCI-H460 lung 2.36% | HOP-92 NSCLC -9.79% | NCI-H522 lung -79% | A549/ATCC NSCLC -86.2% | 786-0 renal -98.3% | COLO 205 colon -92.6% | DU-145 prostate -37% | MALME-3M melanoma -33.5% | MDA-MB-231 breast -65.5% | RXF 393 renal -80.3% | SF-268 CNS -39.4% | SF-295 CNS -81.2% | SF-539 CNS -95.7% | UACC-257 melanoma -80% | M14 melanoma -93%
inactive: NCI-H226 lung 17.4%

CC(=O)NNc1ccc2nnc(-c3ccccc3)n2n1
inactive: NCI-H23 lung 96.6% | NCI-H226 lung 105% | NCI-H322M lung 102% | HOP-62 NSCLC 116% | NCI-H460 lung 106% | HOP-92 NSCLC 109% | NCI-H522 lung 109% | A549/ATCC NSCLC 102% | 786-0 renal 104% | COLO 205 colon 104% | DU-145 prostate 103% | MALME-3M melanoma 98.5% | MDA-MB-231 breast 106% | RXF 393 renal 101% | SF-268 CNS 95% | SF-295 CNS 104% | SF-539 CNS 103% | UACC-257 melanoma 109% | M14 melanoma 98.8%

O=C(NNc1nc2cc(F)ccc2n2c(CN3CCCCC3)ccc12)c1cnccn1
inactive: MALME-3M melanoma 22.6%
active: NCI-H23 lung -21.3% | NCI-H226 lung -24.6% | NCI-H322M lung -7.19% | HOP-62 NSCLC -59.2% | NCI-H460 lung -11.7% | HOP-92 NSCLC -24.8% | NCI-H522 lung -50.9% | A549/ATCC NSCLC -76.8% | 786-0 renal -98.3% | COLO 205 colon -50.5% | DU-145 prostate -43.7% | MDA-MB-231 breast -31.1% | RXF 393 renal -83.3% | SF-268 CNS -20.9% | SF-295 CNS -92% | SF-539 CNS -66% | UACC-257 melanoma -81.1% | M14 melanoma -86.5%

CCOC(=O)C1=C(N)N(c2ccccc2)C2=C(C(=O)CC(C)(C)C2)C1c1cccc(Cl)c1Cl (configuration not stated)
active: HOP-92 NSCLC -0.828%
inactive: NCI-H23 lung 69.7% | NCI-H226 lung 40.3% | NCI-H322M lung 77.8% | HOP-62 NSCLC 40.8% | NCI-H460 lung 61% | NCI-H522 lung 74.9% | A549/ATCC NSCLC 60.6% | 786-0 renal 67.7% | COLO 205 colon 80.6% | DU-145 prostate 81% | K-562 leukemia 59.5% | MALME-3M melanoma 77.6% | RXF 393 renal 53.4% | SF-268 CNS 66% | SF-295 CNS 53.5% | SF-539 CNS 32.6% | UACC-257 melanoma 85.4% | M14 melanoma 81%

O=C(NNc1nc2cc(C(F)(F)F)ccc2n2cccc12)c1cnccn1
active: NCI-H23 lung -27.5% | NCI-H226 lung -53.5% | NCI-H322M lung -13.6% | HOP-62 NSCLC -73.4% | NCI-H460 lung -30.3% | HOP-92 NSCLC -74% | NCI-H522 lung -60.2% | A549/ATCC NSCLC -60.5% | 786-0 renal -99.1% | COLO 205 colon -72.3% | DU-145 prostate -57.5% | MALME-3M melanoma -57.2% | MDA-MB-231 breast -66.8% | RXF 393 renal -74% | SF-268 CNS -53.4% | SF-295 CNS -92.1% | SF-539 CNS -83% | UACC-257 melanoma -83.9% | M14 melanoma -81.9%
